# Publication PMC11006913
# Residue numbers refer to the chain shown, from its start.
# Key:
# Test in all cases: PBM; 200 nM protein, PBS
# Details in all cases: dsDNA, one strand shown
# [1] = target: HOXB9 (Homo sapiens, UniProt P17482 171-250, T197M)
# [2] = target: HOXC9 (Homo sapiens, UniProt P31274 178-260, K195R)
# [3] = target: T1, VENTX (Homo sapiens, UniProt O95231 78-163)
# T1 sequence: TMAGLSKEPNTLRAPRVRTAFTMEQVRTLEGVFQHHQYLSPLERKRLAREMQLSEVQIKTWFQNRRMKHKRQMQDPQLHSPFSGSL
# [4] = target: HOXA7 (Homo sapiens, UniProt P31268 116-202)
# [5] = target: T2, PAX4 (Homo sapiens, UniProt O43316 9-242, R200K)
# T2 sequence: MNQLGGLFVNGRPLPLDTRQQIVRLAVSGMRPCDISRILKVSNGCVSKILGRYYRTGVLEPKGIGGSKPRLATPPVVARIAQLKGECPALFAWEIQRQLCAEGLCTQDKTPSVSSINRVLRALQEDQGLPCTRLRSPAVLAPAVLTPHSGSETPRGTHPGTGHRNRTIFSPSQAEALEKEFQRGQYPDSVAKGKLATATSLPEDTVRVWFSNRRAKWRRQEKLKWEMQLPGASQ
# [6] = target: T3, PAX4 (Homo sapiens, UniProt O43316 9-242)
# T3 sequence: T2 sequence with K192R
# [7] = target: HOXB9 (Homo sapiens, UniProt P17482 171-250)
# [8] = target: HOXC9 (Homo sapiens, UniProt P31274 178-260)
# [9] = target: HOXC9 (Homo sapiens, UniProt P31274 178-260, R193K)
# [10] = target: HOXA2 (Homo sapiens, UniProt O43364 129-215, R185K)
# [11] = target: HOXC10 (Homo sapiens, UniProt Q9NYD6 254-340, K271E)
# [12] = target: VAX1 (Homo sapiens, UniProt Q5SQQ9 86-172)
# [13] = target: HOXB9 (Homo sapiens, UniProt P17482 171-250, R186Q)
# [14] = target: HOXC9 (Homo sapiens, UniProt P31274 178-260, R222W)
# [15] = target: T4, PAX4 (Homo sapiens, UniProt O43316 9-242, R227W)
# T4 sequence: T2 sequence with K192R, R219W
# [16] = target: HOXA2 (Homo sapiens, UniProt O43364 129-215, Y150S)
# [17] = target: HOXA7 (Homo sapiens, UniProt P31268 116-202, W177C)
# [18] = target: HOXA2 (Homo sapiens, UniProt O43364 129-215)
# [19] = target: HOXB6 (Homo sapiens, UniProt P17509 132-218)
# [20] = target: HOXC10 (Homo sapiens, UniProt Q9NYD6 254-340)
# HOXC10 (Homo sapiens, UniProt Q9NYD6 254-340), sequence (Q9NYD6 254-340): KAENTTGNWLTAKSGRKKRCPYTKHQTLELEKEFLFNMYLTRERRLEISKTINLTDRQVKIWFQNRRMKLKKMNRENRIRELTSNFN
# VAX1, sequence (Q5SQQ9 86-172): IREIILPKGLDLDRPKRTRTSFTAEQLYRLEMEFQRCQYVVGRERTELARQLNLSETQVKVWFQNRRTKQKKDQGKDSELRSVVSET
# HOXB9 (Homo sapiens, UniProt P17482 171-250, T197M), sequence (P17482 171-250 T197M): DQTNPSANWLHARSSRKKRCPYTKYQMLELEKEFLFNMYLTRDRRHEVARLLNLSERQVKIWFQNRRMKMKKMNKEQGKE
# HOXC9 (Homo sapiens, UniProt P31274 178-260, R193K), sequence (P31274 178-260 R193K): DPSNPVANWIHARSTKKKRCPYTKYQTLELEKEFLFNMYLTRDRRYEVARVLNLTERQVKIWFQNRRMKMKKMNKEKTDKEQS
# HOXC10 (Homo sapiens, UniProt Q9NYD6 254-340, K271E), sequence (Q9NYD6 254-340 K271E): as the sequence (Q9NYD6 254-340) above, with K18E counted along it
# HOXB9 (Homo sapiens, UniProt P17482 171-250), sequence (P17482 171-250): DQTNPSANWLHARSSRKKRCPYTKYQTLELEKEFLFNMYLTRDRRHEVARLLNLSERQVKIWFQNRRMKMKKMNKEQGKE
# HOXA2 (Homo sapiens, UniProt O43364 129-215, R185K), sequence (O43364 129-215 R185K): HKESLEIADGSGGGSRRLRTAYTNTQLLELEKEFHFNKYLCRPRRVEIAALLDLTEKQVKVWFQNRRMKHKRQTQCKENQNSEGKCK
# HOXA7 (Homo sapiens, UniProt P31268 116-202, W177C), sequence (P31268 116-202 W177C): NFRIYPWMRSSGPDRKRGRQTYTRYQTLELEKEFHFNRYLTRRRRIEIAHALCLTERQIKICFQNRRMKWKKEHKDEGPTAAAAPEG
# HOXB9 (Homo sapiens, UniProt P17482 171-250, R186Q), sequence (P17482 171-250 R186Q): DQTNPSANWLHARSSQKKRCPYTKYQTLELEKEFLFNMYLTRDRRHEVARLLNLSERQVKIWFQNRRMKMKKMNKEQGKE
# HOXB6, sequence (P17509 132-218): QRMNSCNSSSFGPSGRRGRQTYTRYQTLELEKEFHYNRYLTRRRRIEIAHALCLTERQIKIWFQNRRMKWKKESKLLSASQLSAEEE
# HOXC9 (Homo sapiens, UniProt P31274 178-260, K195R), sequence (P31274 178-260 K195R): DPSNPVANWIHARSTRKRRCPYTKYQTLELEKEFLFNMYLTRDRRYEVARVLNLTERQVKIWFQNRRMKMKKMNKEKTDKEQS
# HOXC9 (Homo sapiens, UniProt P31274 178-260), sequence (P31274 178-260): as the sequence (P31274 178-260 R193K) above, with K16R counted along it
# HOXA2 (Homo sapiens, UniProt O43364 129-215, Y150S), sequence (O43364 129-215 Y150S): as the sequence (O43364 129-215 R185K) above, with Y22S, K57R counted along it
# HOXA7 (Homo sapiens, UniProt P31268 116-202), sequence (P31268 116-202): as the sequence (P31268 116-202 W177C) above, with C62W counted along it
# HOXC9 (Homo sapiens, UniProt P31274 178-260, R222W), sequence (P31274 178-260 R222W): as the sequence (P31274 178-260 R193K) above, with K16R, R45W counted along it
# HOXA2 (Homo sapiens, UniProt O43364 129-215), sequence (O43364 129-215): as the sequence (O43364 129-215 R185K) above, with K57R counted along it
Sequence,binding signal [1],binding signal [2],binding signal [3],binding signal [4],binding signal [5],binding signal [6],binding signal [7],binding signal [8],binding signal [9],binding signal [10],binding signal [11],binding signal [12],binding signal [13],binding signal [14],binding signal [15],binding signal [16],binding signal [17],binding signal [18],binding signal [19],binding signal [20]
GCTAATTA,"10.2 upbm affinity estimate (log intensity, higher = more binding, comparable within an allelic series)","12.5 upbm affinity estimate (log intensity, higher = more binding, comparable within an allelic series)","13.5 upbm affinity estimate (log intensity, higher = more binding, comparable within an allelic series)","12.1 upbm affinity estimate (log intensity, higher = more binding, comparable within an allelic series)","12.3 upbm affinity estimate (log intensity, higher = more binding, comparable within an allelic series)","12.9 upbm affinity estimate (log intensity, higher = more binding, comparable within an allelic series)","11.8 upbm affinity estimate (log intensity, higher = more binding, comparable within an allelic series)","12.6 upbm affinity estimate (log intensity, higher = more binding, comparable within an allelic series)","12.5 upbm affinity estimate (log intensity, higher = more binding, comparable within an allelic series)","14.1 upbm affinity estimate (log intensity, higher = more binding, comparable within an allelic series)","12.1 upbm affinity estimate (log intensity, higher = more binding, comparable within an allelic series)","14 upbm affinity estimate (log intensity, higher = more binding, comparable within an allelic series)","11.5 upbm affinity estimate (log intensity, higher = more binding, comparable within an allelic series)","10.9 upbm affinity estimate (log intensity, higher = more binding, comparable within an allelic series)","11.4 upbm affinity estimate (log intensity, higher = more binding, comparable within an allelic series)","10.8 upbm affinity estimate (log intensity, higher = more binding, comparable within an allelic series)","8.89 upbm affinity estimate (log intensity, higher = more binding, comparable within an allelic series)","13.4 upbm affinity estimate (log intensity, higher = more binding, comparable within an allelic series)","12.5 upbm affinity estimate (log intensity, higher = more binding, comparable within an allelic series)",
GTAATTAC,"10.6 upbm affinity estimate (log intensity, higher = more binding, comparable within an allelic series)","13.1 upbm affinity estimate (log intensity, higher = more binding, comparable within an allelic series)","12.9 upbm affinity estimate (log intensity, higher = more binding, comparable within an allelic series)","12.5 upbm affinity estimate (log intensity, higher = more binding, comparable within an allelic series)","12 upbm affinity estimate (log intensity, higher = more binding, comparable within an allelic series)","12.5 upbm affinity estimate (log intensity, higher = more binding, comparable within an allelic series)","12.3 upbm affinity estimate (log intensity, higher = more binding, comparable within an allelic series)","13.1 upbm affinity estimate (log intensity, higher = more binding, comparable within an allelic series)","13.2 upbm affinity estimate (log intensity, higher = more binding, comparable within an allelic series)","14.3 upbm affinity estimate (log intensity, higher = more binding, comparable within an allelic series)","12.6 upbm affinity estimate (log intensity, higher = more binding, comparable within an allelic series)","13.9 upbm affinity estimate (log intensity, higher = more binding, comparable within an allelic series)","12.1 upbm affinity estimate (log intensity, higher = more binding, comparable within an allelic series)","11 upbm affinity estimate (log intensity, higher = more binding, comparable within an allelic series)","11 upbm affinity estimate (log intensity, higher = more binding, comparable within an allelic series)","11.2 upbm affinity estimate (log intensity, higher = more binding, comparable within an allelic series)","9.01 upbm affinity estimate (log intensity, higher = more binding, comparable within an allelic series)","13.4 upbm affinity estimate (log intensity, higher = more binding, comparable within an allelic series)","12.8 upbm affinity estimate (log intensity, higher = more binding, comparable within an allelic series)","12.5 upbm affinity estimate (log intensity, higher = more binding, comparable within an allelic series)"
AATAATTA,"10.3 upbm affinity estimate (log intensity, higher = more binding, comparable within an allelic series)","12.7 upbm affinity estimate (log intensity, higher = more binding, comparable within an allelic series)","12.4 upbm affinity estimate (log intensity, higher = more binding, comparable within an allelic series)","11.9 upbm affinity estimate (log intensity, higher = more binding, comparable within an allelic series)","11.8 upbm affinity estimate (log intensity, higher = more binding, comparable within an allelic series)","12.3 upbm affinity estimate (log intensity, higher = more binding, comparable within an allelic series)","11.9 upbm affinity estimate (log intensity, higher = more binding, comparable within an allelic series)","12.7 upbm affinity estimate (log intensity, higher = more binding, comparable within an allelic series)","12.6 upbm affinity estimate (log intensity, higher = more binding, comparable within an allelic series)","13.6 upbm affinity estimate (log intensity, higher = more binding, comparable within an allelic series)","11.9 upbm affinity estimate (log intensity, higher = more binding, comparable within an allelic series)","13.3 upbm affinity estimate (log intensity, higher = more binding, comparable within an allelic series)","11.6 upbm affinity estimate (log intensity, higher = more binding, comparable within an allelic series)","11.1 upbm affinity estimate (log intensity, higher = more binding, comparable within an allelic series)","11.2 upbm affinity estimate (log intensity, higher = more binding, comparable within an allelic series)","10.9 upbm affinity estimate (log intensity, higher = more binding, comparable within an allelic series)","9.07 upbm affinity estimate (log intensity, higher = more binding, comparable within an allelic series)","12.9 upbm affinity estimate (log intensity, higher = more binding, comparable within an allelic series)","12.3 upbm affinity estimate (log intensity, higher = more binding, comparable within an allelic series)","12.2 upbm affinity estimate (log intensity, higher = more binding, comparable within an allelic series)"
TTAATTAA,"10.4 upbm affinity estimate (log intensity, higher = more binding, comparable within an allelic series)","12.9 upbm affinity estimate (log intensity, higher = more binding, comparable within an allelic series)","12.8 upbm affinity estimate (log intensity, higher = more binding, comparable within an allelic series)","12.2 upbm affinity estimate (log intensity, higher = more binding, comparable within an allelic series)","12.1 upbm affinity estimate (log intensity, higher = more binding, comparable within an allelic series)","12.6 upbm affinity estimate (log intensity, higher = more binding, comparable within an allelic series)","12.3 upbm affinity estimate (log intensity, higher = more binding, comparable within an allelic series)","12.8 upbm affinity estimate (log intensity, higher = more binding, comparable within an allelic series)","12.7 upbm affinity estimate (log intensity, higher = more binding, comparable within an allelic series)","13.7 upbm affinity estimate (log intensity, higher = more binding, comparable within an allelic series)","12.3 upbm affinity estimate (log intensity, higher = more binding, comparable within an allelic series)","13.6 upbm affinity estimate (log intensity, higher = more binding, comparable within an allelic series)","12 upbm affinity estimate (log intensity, higher = more binding, comparable within an allelic series)","11.5 upbm affinity estimate (log intensity, higher = more binding, comparable within an allelic series)","11.4 upbm affinity estimate (log intensity, higher = more binding, comparable within an allelic series)","10.8 upbm affinity estimate (log intensity, higher = more binding, comparable within an allelic series)","8.85 upbm affinity estimate (log intensity, higher = more binding, comparable within an allelic series)","13.1 upbm affinity estimate (log intensity, higher = more binding, comparable within an allelic series)","12.5 upbm affinity estimate (log intensity, higher = more binding, comparable within an allelic series)","12.4 upbm affinity estimate (log intensity, higher = more binding, comparable within an allelic series)"
CATAATTA,"10.3 upbm affinity estimate (log intensity, higher = more binding, comparable within an allelic series)","12.8 upbm affinity estimate (log intensity, higher = more binding, comparable within an allelic series)","12.6 upbm affinity estimate (log intensity, higher = more binding, comparable within an allelic series)","12 upbm affinity estimate (log intensity, higher = more binding, comparable within an allelic series)","11.9 upbm affinity estimate (log intensity, higher = more binding, comparable within an allelic series)","12.5 upbm affinity estimate (log intensity, higher = more binding, comparable within an allelic series)","11.9 upbm affinity estimate (log intensity, higher = more binding, comparable within an allelic series)","12.8 upbm affinity estimate (log intensity, higher = more binding, comparable within an allelic series)","12.8 upbm affinity estimate (log intensity, higher = more binding, comparable within an allelic series)","13.8 upbm affinity estimate (log intensity, higher = more binding, comparable within an allelic series)","12.2 upbm affinity estimate (log intensity, higher = more binding, comparable within an allelic series)","13.6 upbm affinity estimate (log intensity, higher = more binding, comparable within an allelic series)","11.7 upbm affinity estimate (log intensity, higher = more binding, comparable within an allelic series)","11.1 upbm affinity estimate (log intensity, higher = more binding, comparable within an allelic series)","11.3 upbm affinity estimate (log intensity, higher = more binding, comparable within an allelic series)","11.1 upbm affinity estimate (log intensity, higher = more binding, comparable within an allelic series)","9.06 upbm affinity estimate (log intensity, higher = more binding, comparable within an allelic series)","13 upbm affinity estimate (log intensity, higher = more binding, comparable within an allelic series)","12.4 upbm affinity estimate (log intensity, higher = more binding, comparable within an allelic series)","12.3 upbm affinity estimate (log intensity, higher = more binding, comparable within an allelic series)"
CTTAATTA,"10.2 upbm affinity estimate (log intensity, higher = more binding, comparable within an allelic series)","12.7 upbm affinity estimate (log intensity, higher = more binding, comparable within an allelic series)","12.9 upbm affinity estimate (log intensity, higher = more binding, comparable within an allelic series)","12.1 upbm affinity estimate (log intensity, higher = more binding, comparable within an allelic series)","12.1 upbm affinity estimate (log intensity, higher = more binding, comparable within an allelic series)","12.7 upbm affinity estimate (log intensity, higher = more binding, comparable within an allelic series)","11.8 upbm affinity estimate (log intensity, higher = more binding, comparable within an allelic series)","12.6 upbm affinity estimate (log intensity, higher = more binding, comparable within an allelic series)","12.6 upbm affinity estimate (log intensity, higher = more binding, comparable within an allelic series)","13.8 upbm affinity estimate (log intensity, higher = more binding, comparable within an allelic series)","12.2 upbm affinity estimate (log intensity, higher = more binding, comparable within an allelic series)","13.8 upbm affinity estimate (log intensity, higher = more binding, comparable within an allelic series)","11.5 upbm affinity estimate (log intensity, higher = more binding, comparable within an allelic series)","11.1 upbm affinity estimate (log intensity, higher = more binding, comparable within an allelic series)","11.3 upbm affinity estimate (log intensity, higher = more binding, comparable within an allelic series)","11 upbm affinity estimate (log intensity, higher = more binding, comparable within an allelic series)","8.96 upbm affinity estimate (log intensity, higher = more binding, comparable within an allelic series)","13.1 upbm affinity estimate (log intensity, higher = more binding, comparable within an allelic series)","12.5 upbm affinity estimate (log intensity, higher = more binding, comparable within an allelic series)","12.2 upbm affinity estimate (log intensity, higher = more binding, comparable within an allelic series)"
